The list is not random: actives were taken first. Their share in the collection is about 6.3%.
Spn DPM-DC inh = blocks S. pneumoniae diphosphomevalonate decarboxylase; purified DPM-DC, PK/LDH coupled NADH fluorescence; calls only at 10 µM; 65,000 compounds, 0.49% hits; AID 556;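 active means the 320 compounds with the highest percent inhibition in the single-dose primary screen, excluding strongly autofluorescent ones, cut at about 32% in these data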;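 further: kinetic rate of NADH fluorescence loss reporting ADP formed by the decarboxylase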
MK inhibit = inhibitors of Streptococcus pneumoniae mevalonate kinase. purified MK, PK/LDH-coupled NADH absorbance 340 nm. inhibition, % at 10 µM. 65,000 compounds, 0.48% hits;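 active means ranked among the strongest by inhibition in the single 10 µM screen, a fixed top-ranked set picked for dose follow-up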
NADH enzymes = blocks coupling enzymes of NAD/NADH assays. 65,000 compounds, 0.02% hits. IC50, µM (doses to about 10 µM), without a hit: at the highest dose inhibition. coupled PK/LDH NADH assays, four targets;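 active means single-dose screening hits from any of four coupled enzyme assays that gave an IC50 when retested across doses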;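 further: the DPM-DC format reads NADH fluorescence rather than 340 nm absorbance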
Spn PMK inh = inhibitors of Streptococcus pneumoniae phosphomevalonate kinase; 65,000 compounds, 0.49% hits; inhibition, % at 10 µM; purified PMK, PK/LDH-coupled NADH absorbance 340 nm;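 active means top-ranked compounds by inhibition in the single 10 µM screen, taking a fixed number of the strongest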;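 further: 0% = full reaction with DMSO carrier and 100% = background rate without enzyme reaction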
Fluor 339 460 = intrinsic fluorescence of library compounds, ex339/em460 – biochemical, MLSMR library, data from DPM-DC assay, artefact control, profiling panel | compound autofluorescence, ex339/em460 nm, NADH buffer; stronger effect = higher value; 1 = no-compound wells, NADH background | fluorescence fold increase at 10 µM | 65,000 compounds, 5.5% hits | AID 709;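 active means at 10 µM, mean starting fluorescence two-fold or more over control wells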;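 further: signal is the first read of a kinetic run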
A340 absorber = compounds absorbing at 340 nm; compound absorbance at 340 nm, fold over control; fold change at 10 µM; 65,000 tested, under 10 active; AID 708;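 active means at 10 µM dose, initial 340 nm absorbance at least 2 fold that of control wells; inactive means change under 2 fold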;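 further: initial absorbance extrapolated from kinetic A340 decline of NADH oxidation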
The depositor's hits bear a star; i = inactive; . = no result shown; + = active, no number.

SMILES	Spn DPM-DC inh	MK inhibit	NADH enzymes	Spn PMK inh	Fluor 339 460	A340 absorber
Cc1cc(/C=N/n2cnnc2)c(C)n1-c1cc(Cl)ccc1Cl	i	2	6%	11	1.1	1.1
CCOc1ccc(NC(=O)c2oc3ccccc3c2NC(=O)C2CC2)cc1	i	0	5%	15	2.6*	1.1
COC(=O)c1ccc(Cn2nnc3c(sc4nc(N5CCOCC5)c5c(c43)CCCC5)c2=O)o1	i	7	4%	6	1.1	1
CCOC(=O)C(C)Sc1ccc2nnc(-c3ccc(F)cc3)n2n1 (configuration not stated)	i	0	8%	15	2.1*	1
COc1ccccc1OCC(=O)Nc1cccc(-c2nc3ccccc3o2)c1	i	6	12%	3	1	0.99
Cc1cc(C(=O)NCCC2=CCCCC2)c(C)o1	i	1	3%	7	1.1	1.1
CN(C)c1oc(-c2ccccc2Cl)nc1C#N	i	5	3%	11	2.7*	1.1
N#Cc1cc(N)c(Nc2ccccc2)cc1C#N	i	0	14%	10	3.5*	1.1
CCc1ccccc1NC(=O)N[C@@H](C)C(=O)OC	i	11	6%	6	1.1	1
CCCc1cc(C(=O)Nc2sc3c(c2C(=O)OCC)CCCC3)no1	.	5	5%	4	2.1*	1.1
O=C(c1ccccc1)c1coc2ccc(O)c(CN3CCOCC3)c12	i	8	5%	13	1	0.99
Cc1cccn2c(=O)c3cc(C#N)c(=O)n(-c4c(C)n(C)n(-c5ccccc5)c4=O)c3nc12	i	6	4%	5	1.1	1.1
COc1ccc2cc(CN(CC3COCCO3)S(=O)(=O)c3ccccc3)c(=O)[nH]c2c1 (configuration not stated)	i	11	7%	11	1.6	1.1
O=c1[nH]c2cc3c(cc2cc1CN(CCc1ccccc1)Cc1nnnn1C1CCCC1)OCCO3	i	0	5%	4	2	1.1
CCN(CC)c1nc(-c2cccc(OC)c2O)nc2ccccc12	i	0	0%	0	1.1	1
COc1ccc2c3c(cccc13)NN=C2C	i	2	2%	5	1.1	1.1
COc1ccc(OCC(=O)NC2CC(C)(C)NC(C)(C)C2)cc1	i	8	7%	11	1.1	1
O=C(C1CCCCC1)N1CCC(c2nc3c(nnn3Cc3ccccc3Cl)c(=O)[nH]2)CC1	+	9	6%	10	1.1	1
COc1ccc(CCNC(=O)c2cnn3cccnc23)cc1OC	i	5	5%	11	1.2	1.1
CCOC(=O)N1CCC(Nc2nc3ccccc3n3nnnc23)CC1	.	0	7%	13	4*	1
Cc1c(OCc2ccc(C(=O)O)o2)ccc2c3c(c(=O)oc12)CCC3	.	4	2%	0	2.1*	1.1
Cc1cccn2c(=O)c3cc(C#N)c(=NC(=O)c4ccccc4)n(Cc4ccco4)c3nc12	.	3	7%	11	2.3*	1.1
Cc1cc(C)n(-c2nc(NCc3cccnc3)c3c4c(sc3n2)COC(C)(C)C4)n1	.	2	5%	7	3.7*	1.1
Cn1c(-c2ccc(F)cc2)cnc1SCC(=O)Nc1ccccc1N1CCOCC1	i	8	2%	4	1.2	0.98
O=C1CSC(c2ccncc2)N1Cc1ccco1 (configuration not stated)	i	9	3%	0	1.1	1.1
SMILES	Spn DPM-DC inh	MK inhibit	NADH enzymes	Spn PMK inh	Fluor 339 460	A340 absorber
COC(=O)c1cc(COc2ccc3oc(C)c(C(=O)OC)c3c2)c(C)o1	i	3	4%	9	1.1	1
O=C(Cc1ccc(Br)cc1)N1CCCCCC1	i	3	1%	5	1.1	1
COc1ccc(Oc2coc3c(CN(C)C)c(O)ccc3c2=O)cc1	.	9	14%	19	2.3*	1.2
O=C(c1ccccc1)N(CCN1CCOCC1)C1(C(=O)Nc2ccccc2)CCCCC1	i	5	2%	1	1	0.99
CNC(=O)C1CC(=O)N(Cc2ccc3c(c2)OCO3)C(=Nc2ccc(OC)cc2)S1 (configuration not stated)	i	0	9%	27*	1.1	1
CCOC(=O)c1c(NC(=O)c2nn(CC)cc2Br)c(C#N)cn1-c1ccccc1	i	2	11%	4	1.1	0.99
COC(=O)c1c(NC(=O)c2ccc(C)o2)sc2c1CCCCC2	.	13	9%	4	3.7*	1.1
Nc1c(S(=O)(=O)c2ccccc2)c2nc3ccccc3nc2n1/N=C/c1cccc(O)c1	.	10	7%	4	3.7*	1.1
C=CCOc1ccc2ccccc2c1CNc1ncn[nH]1	i	7	5%	5	1.1	1
COC(=O)C1=CN(CCCN2CCCC2=O)C=C(C(=O)OC)C1c1ccccc1C(F)(F)F	.	7	7%	7	2.2*	1
c1ccc2c(c1)NC1(CCCC1)n1c-2nc2ccccc21	.	0	5%	10	5*	1.1
COc1cc2[nH]c3c(=O)n(CCN4CCCCC4)cnc3c2cc1OC	.	11	10%	9	3.6*	1.1
O=c1[nH]cnc2c1cnn2Cc1ccccc1	i	0	2%	5	1.1	1
Cc1cc(C(=O)Nc2sc(C)c(-c3ccc(F)cc3)c2C(N)=O)no1	i	2	6%	8	2.3*	1
CCn1c(SCC(=O)Nc2ccc(NC(=O)c3ccco3)c(OC)c2)nc2ccccc2c1=O	.	0	5%	9	5.2*	1
Cc1ccc(-c2cn3cccnc3n2)cc1NC(=O)c1ccc(Br)o1	.	0	4%	17	3.5*	1
Cc1cc(NC(=O)c2ccccc2NS(=O)(=O)c2c(C)c(C)cc(C)c2C)no1	.	11	7%	2	2.3*	1
CC1(C)Cc2c(C#N)c(SCc3ccccc3)nc(N3CCOCC3)c2CO1	i	5	3%	2	1.1	1.1
Oc1ccccc1Cn1c(-c2ccccc2O)nc2ccccc21	.	6	9%	11	3.8*	1.1
CCCCC(=O)Nc1cc2nn(-c3ccc(OC)cc3)nc2cc1C	.	14	13%	11	3.6*	1.1
COCCNc1oc(-c2ccccc2Cl)nc1C#N	i	5	8%	6	1.7	1.1
O=C(O)c1ccccc1NCc1ccncc1	i	12	8%	2	2*	1
CC(=O)Nc1cc(C(N)=O)c(Cl)cc1Cl	i	9	9%	10	0.85	1
CCN(CC)CCNc1nc2ccccc2n1C	i	4	1%	0	1.1	1
CN(C(=O)c1cccc(C#N)c1)c1nnc(-c2ccncc2)s1	i	0	12%	13	2.4*	1
CCOC(=O)c1c(NC(=O)c2cc(C3CC3)on2)sc(C(C)=O)c1C	i	0	0%	0	1.2	1.1

Bioassay records: PubChem, SRMLSC
